An excerpt weighted towards active compounds, which were near 1.3% of everything screened.
BCLXL inh: inhibitors of human Bcl-xL; Q07817; GST-Bcl-xL / FITC-Bim BH3 peptide fluorescence polarization; inhibition, % at 10.9 µM; 320,000 compounds, 0.7% hits;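 active means inhibition above the mean of all tested compounds plus 3 SD, cutoff set per campaign, cut at about 30% in these data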;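 further: 0% = DMSO wells and 100% = unlabeled Bim-BH3 peptide competitor; inhibitors lower millipolarization by displacing the labeled peptide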
Target sequence (Q07817 whole entry, looked up): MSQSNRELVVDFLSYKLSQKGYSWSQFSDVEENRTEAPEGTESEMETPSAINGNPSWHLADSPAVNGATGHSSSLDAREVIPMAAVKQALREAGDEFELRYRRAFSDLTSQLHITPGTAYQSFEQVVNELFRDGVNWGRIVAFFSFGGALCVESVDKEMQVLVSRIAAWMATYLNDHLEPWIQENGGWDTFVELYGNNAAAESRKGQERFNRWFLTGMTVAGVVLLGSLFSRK
EBV gp42 block: blocks Epstein-Barr virus glycoprotein 42 binding; Q1HVG2; Fluorescence polarization binding assay, mP read-out; inhibition, % (tested at 21.74 µM); 220,000 compounds, 0.42% hits; in the data active means inhibition above about 50%
Target sequence (Q1HVG2 whole entry, looked up): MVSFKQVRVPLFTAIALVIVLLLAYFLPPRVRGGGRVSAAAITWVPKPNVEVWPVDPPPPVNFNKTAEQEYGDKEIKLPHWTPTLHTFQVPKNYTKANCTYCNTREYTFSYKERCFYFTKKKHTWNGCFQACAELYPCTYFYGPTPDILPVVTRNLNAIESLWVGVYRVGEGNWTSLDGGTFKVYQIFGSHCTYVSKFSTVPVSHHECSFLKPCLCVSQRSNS
MCL1 BIM primary: inhibitors of human MCL1 binding to BIM-BH3 peptide | AID 2057 | 320,000 compounds, 0.68% hits | inhibition, % at 10.9 µM | GST-MCL1 / FITC-Bim-BH3 fluorescence polarization | Q07820;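 active means inhibition above the mean inhibition of all tested compounds plus 3 SD, set per campaign, cut at about 40% in these data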;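 further: 0% = DMSO wells and 100% = unlabeled Bim-BH3 peptide control; higher means more loss of mP so more displacement of Bim peptide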
MEX-5 binding: C. elegans MEX-5 TCR-2 RNA binding activity; Q9XUB2; MEX-5/FITC-TCR2 RNA binding, fluorescence polarization; stronger effect = lower value; activity score (negative = inhibition of binding), % at 10 µM; 300,000 compounds, 0.38% hits; AID 1832;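 active means inhibition past about -25% in most replicates, and total fluorescence under double the plate's negative control median, limit read from the data; inconclusive means replicates evenly split on the limit, or fluorescence at least double controls; inactive means too little inhibition in most replicates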;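 further: 0% = DMSO and -100% = 5 µM competing unlabeled TCR2 RNA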
GLD-1 TGE inh: GLD-1-TGE RNA interaction inhibition (C. elegans). 320,000 compounds, 0.44% hits. Q17339. inhibition, % at 5.96 µM. purified GLD-1 + fluorescein TGE RNA, fluorescence polarization;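 active means percent inhibition above a per-plate cutoff, the plate mean of test compounds plus 3 SD, cut at about 30% in these data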;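 further: 0% = DMSO wells with GLD-1 and probe and 100% = wells lacking GLD-1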
* hit, by the source's call; ? = inconclusive; · = no result given.

SMILES | BCLXL inh | EBV gp42 block | MCL1 BIM primary | MEX-5 binding | GLD-1 TGE inh
Cc1cc(C)c([C@@H]2C[C@H]3CN(C4CCCC4)C(=O)[C@]34CCCN24)c(-n2cccn2)c1 | 34* | -1 | 29 | -21 | 25
COC(=O)c1cc2c(-c3ccccc3)c(C)c3ccccn3c-2c1C(=O)OC | 47* | 65* | 43* | -4 | 63*
Cc1cc(C(=O)N/N=C2\CC(=O)CC(C)(C)C2)c2ccccc2n1 | 18 | -5 | 22 | -4 | 63*
C/C(=N\NC(=O)c1ccccc1O)C1C(=O)c2ccccc2C1=O | 11 | -18 | 13 | -5 | 0
O=C(COC(=O)/C=C/c1ccc(C(F)(F)F)cc1)NCC1CCCO1 (centres undefined) | 0 | · | 0 | 1 | 7
N=c1c(C(=O)NCC2CCCO2)cc2c(=O)n3ccccc3nc2n1Cc1cccnc1 (centres undefined) | 37* | -19 | 34 | -44* | 10
COc1ccc(/C=C2\CCCC3C2=NN(C(=O)CSc2n[nH]c(N)n2)C3c2ccc(OC)cc2)cc1 (centres undefined) | 4 | -8 | -4 | 1 | 5
CCCN1C(=O)/C(=C/c2ccc(C)o2)SC1=Nc1ccc(OC)cc1 | 3 | -47 | 8 | -72* | -3
Cc1cccn2c(=O)c(/C=C(\C#N)S(=O)(=O)c3ccccc3)c(N3CCN(C)CC3)nc12 | 12 | 7 | 11 | -7 | 7
Cc1[nH][nH]c(=O)c1C(c1ccccc1[N+](=O)[O-])C(C#N)C#N (centres undefined) | 12 | 2 | 8 | 2 | 2
COc1ccc(C)cc1S(=O)(=O)N1CCC(C(=O)NC2CCCC2)CC1 | 1 | · | 9 | 1 | -2
O=c1c(C(c2ccc(F)cc2)c2c(O)nc3n(c2=O)CCS3)c(O)nc2n1CCS2 | 12 | -6 | 6 | -3 | 0
CC(=O)c1c(-c2ccccc2)c2cc(Cl)ccc2n(C)c1=O | 0 | · | 0 | -1 | 0
CSc1cccc(CN(C)C(=O)C2CCC(=O)N(CCCN3CCCC3=O)C2)c1 (centres undefined) | 0 | · | 1 | · | -7
COC(=O)C(Cc1c[nH]c2ccccc12)NC(=O)c1cccc(S(=O)(=O)N2CCCCC2)c1 (centres undefined) | -6 | · | -6 | · | 4
Cc1ccc(N/C=C2/Sc3ccccc3NC2=O)cc1 | 5 | -103 | 5 | -54* | -61
CCOC(=O)c1csc(COc2ccc(OC)cc2)n1 | 9 | -10 | 5 | 2 | 3
O=C(O)COCC(=O)NCc1csc2ccccc12 | 4 | -1 | 0 | 3 | 6
O=C(CN1C(=O)NC2(CCCC2)C1=O)OCCOc1ccc(Cl)cc1 | 0 | · | -1 | 0 | 6
Cc1ccc(N2C(=O)C3C(C2=O)C2C=CC3C23CC3)c([N+](=O)[O-])c1 (centres undefined) | 7 | 4 | 0 | -1 | -2
C=CCNC(=S)NCCCCC1NC(=S)N(CC=C)C1=O (centres undefined) | 5 | -11 | 3 | -2 | 0
CCOC(=O)N1CCN(Cc2ccccc2F)CC1 | 2 | -5 | -3 | 0 | 11
COc1ccc(N=C2S/C(=C\c3ccc(OCC(=O)O)cc3)C(=O)N2CCc2c[nH]c3ccccc23)cc1 | · | 84* | · | -2 | ·
CCN(CC)C(=O)c1cccc(NC(=O)C2CCN(C(=O)c3cccs3)CC2)c1 | · | · | · | · | 0
CN(C)c1ccc(/C=C(\C#N)C(=O)NCc2ccco2)cc1 | -10 | -27 | -9 | -42* | -46
SMILES | BCLXL inh | EBV gp42 block | MCL1 BIM primary | MEX-5 binding | GLD-1 TGE inh
O=c1c2ccccc2c(C=Nc2ccccc2O)c(O)n1-c1nccs1 | 37* | 28 | 30 | -13 | -17
COc1ccc2cc(N=Cc3nc(-c4ccc(C)cc4)oc3O)cnc2c1 | 4 | -27 | 4 | -47* | -2
CN(C)c1ccc(/C=C2\N=C(C(C)(C)C)OC2=O)cc1 | -16 | · | -30 | -43* | -63
C[C@@H]1O[C@@H](OC[C@@H]2O[C@H](Oc3c(-c4ccc(O)cc4)oc4cc(O)cc(O)c4c3=O)[C@@H](O)[C@H](O)[C@H]2O)[C@H](O)[C@H](O)[C@H]1O | · | · | · | · | 0
CCOC(=O)N1CCC2(CC1)C(C#N)=C(N)Oc1c2c(C)nn1-c1cccc(Cl)c1 | -3 | 52* | 1 | -16 | -1
CCC1c2ccc(C)n2CCN1C(=O)Nc1ccccc1OC (centres undefined) | 50* | -8 | 50* | -6 | 50*
CC1CN(c2nc3ccccc3nc2SCC(=O)Nc2ccc(F)cc2)CC(C)O1 (centres undefined) | 7 | · | 7 | 0 | 4
Cn1cc(Br)c(-c2cccc(NC(=O)CC(C)(C)CC(=O)O)c2)n1 | 2 | -9 | -2 | -2 | -1
COc1ccc2c(c1)c(/C=C/c1cc[n+](C)cc1)cn2C | -31 | · | -72 | ? | 58*
CCNC(=O)c1cc2c(=O)n3cccc(C)c3nc2n(Cc2ccc(C)cc2)c1=N | -9 | -16 | -7 | -78* | -10
COc1ccc(CCN2CCC(Nc3nc4ccccc4n3Cc3ccc(F)cc3)CC2)cc1 | 9 | 2 | 11 | -2 | -4
Cc1ccc(Nc2c([N+](=O)[O-])ccc3nonc23)c(C)c1 | 46* | · | 7 | 0 | -1
COc1ccc(NC(=O)NC(=O)c2cc(OCC(F)(F)F)ccc2OCC(F)(F)F)cc1 | 0 | 74* | 4 | 1 | 0
C=CCOc1ccc(C2C(C(=O)c3ccco3)=C(O)C(=O)N2c2nnc(C)s2)cc1 (centres undefined) | 33* | 43 | 27 | -7 | 21
COc1ccc(C2C(C#N)=C(N)OC3=C2C(=O)CC(C)(C)C3)c([N+](=O)[O-])c1OC (centres undefined) | 7 | -6 | 6 | -5 | 3
Cc1cc(NCCCCO)n2c(nc3ccccc32)c1C#N | 5 | -24 | 0 | 1 | 0
Cc1ccc(/C=C2/Sc3ccc(C(=O)N4CCN(c5ccccn5)CC4)cc3NC2=O)cc1 | -6 | · | -12 | -61* | -5
Cc1c(C=Nc2ccc(S(=O)(=O)CCO)cc2)c(O)[nH]c(=O)c1C#N | 14 | · | 14 | -2 | 7
Oc1cc2c(cc1O)[C@@H](c1ccccc1)CNCC2 | · | -18 | · | · | ·
CC(=O)N(Cc1ccccc1)c1ncc2c(n1)c(=O)c(C#N)c1ccccn12 | 34* | 32 | 45* | -8 | 18
CCN(CC)C(=O)CC(c1cc(OC)c(OC)c(OC)c1)c1c(OC)cc(OC)c2c(-c3ccccc3)cc(=O)oc12 (centres undefined) | 6 | 99* | 37 | 1 | -9
Cc1cccn2c(=O)c3cc(C(=O)NCc4ccco4)c(=N)n(C4CCCC4)c3nc12 | 34* | · | 34 | -9 | 18
CCC1CCCCN1Cc1nc(Cc2ccccc2Cl)no1 (centres undefined) | 5 | -4 | 8 | 0 | 3
CCCN1C(=O)c2cccc3c(N4CCCCC4)ccc(c23)C1=O | 43* | 80* | 35 | -135* | 35*

Screens from PubChem BioAssay.
